{"source": "ChEMBL document CHEMBL3988442", "about": "“University of Dundee, Small-Polar-MMV Screening Library” (2021)", "note": "Out of some 48,000 compounds screened, about 13,000 (27%) showed an effect of 50% or more. This is one part of the list.", "data": [{"test_system": "Wolbachia pipientis", "experiment": "Anti-Wolbachia Cell-Based Screen", "type": "functional", "parameters": "scale not given: in the data most compounds retested in dose-response had high values", "conditions": "5 µM", "units": {"Percent Effect": "%"}, "values": [{"smiles": "Cc1ccc(C(=O)N(C)CC(=O)NCC(F)(F)F)cn1", "Percent Effect": 99.88}, {"smiles": "CSCC[C@@H](CO)Nc1nc(-c2ccccn2)nc2c1c(C)nn2C", "Percent Effect": -12.31}, {"smiles": "c1ccc(-c2nc(CNCCn3cccn3)cs2)cc1", "Percent Effect": 17.11}, {"smiles": "CCCC(CNc1cc(C(C)C)nc2ccnn12)N(C)C", "note": "(configuration not stated)", "Percent Effect": -7.916}, {"smiles": "O=C(C1COc2ccccc2O1)N1Cc2cnn(CCO)c2C1", "note": "(configuration not stated)", "Percent Effect": -44.4}, {"smiles": "CCn1ccnc1CN1C[C@@H](CN2CCCC2)[C@@H](CO)C1", "Percent Effect": -1.438}, {"smiles": "COCc1noc(C2(c3ccc(F)cc3)CC2)n1", "Percent Effect": 1.348}, {"smiles": "C[C@@H]1CN(Cc2ccccc2)CCN1C(=O)NCc1nccs1", "Percent Effect": -1.817}, {"smiles": "Cc1cccc(N2CCCC3(C2)CN(S(C)(=O)=O)CCO3)c1", "note": "(configuration not stated)", "Percent Effect": -0.08325}, {"smiles": "COc1ccc(/C=C/CN2CCC3(C2)CN(C)C(=O)O3)cc1", "note": "(configuration not stated)", "Percent Effect": -32.82}, {"smiles": "CC(C)(C)c1nc(CN2CCCC(Cn3cncn3)C2)cs1", "note": "(configuration not stated)", "Percent Effect": 5.475}, {"smiles": "O=C1N[C@@H]2CCN(C(=O)C3CC3)[C@@H]2C(=O)N1c1ccc(F)cc1", "Percent Effect": -5.922}, {"smiles": "NC(=O)c1ccc(N2CCCCC2)c(NC(=O)c2cc(F)ccc2F)c1", "Percent Effect": -3.666}, {"smiles": "CCOc1ncccc1CNC(=O)Nc1ccc(CC)cc1", "Percent Effect": 115}, {"smiles": "CO[C@H]1CCN(Cc2c(C)noc2C)[C@@H]2CN(Cc3cccnc3)C[C@H]12.O=C(O)C(F)(F)F.O=C(O)C(F)(F)F.O=C(O)C(F)(F)F", "Percent Effect": 114.1}, {"smiles": "CCOc1ccc(Cl)c(C(=O)N2CCCN(CC(N)=O)CC2)n1", "Percent Effect": 93.33}, {"smiles": "Cc1cc(N(C)C)nc(N2CCN(C(C)c3nc(C)no3)CC2)n1", "note": "(configuration not stated)", "Percent Effect": 5.095}, {"smiles": "Cc1ccc([C@@H]2CN(C(=O)c3cc(C)no3)C[C@H]2NC(=O)C2CC2)cc1", "Percent Effect": -6.322}, {"smiles": "COc1c(Br)cccc1CCNC(=O)c1ccon1", "Percent Effect": -9.617}, {"smiles": "COc1ccccc1CN1CC(O)CN(S(=O)(=O)C(C)C)CC1=O", "note": "(configuration not stated)", "Percent Effect": 100.2}, {"smiles": "COc1ccc(Oc2nccc3occc23)cc1CN1CCCC1", "Percent Effect": 7.902}, {"smiles": "CCOc1ccc(C(F)(F)F)cc1NCc1cc(C)on1", "Percent Effect": -4.345}, {"smiles": "O=C(CO)N1CCN(C(=O)c2coc3ccccc23)CC1", "Percent Effect": -5.618}, {"smiles": "CC(=O)c1c(C)cc(C)c(Cn2ccnc2S(C)(=O)=O)c1C", "Percent Effect": -6.43}, {"smiles": "Cc1nc(C)n(CC2CCCN2Cc2cc(C)on2)n1", "note": "(configuration not stated)", "Percent Effect": -8.278}, {"smiles": "CCS(=O)(=O)N1CCC(Nc2ccc(C#N)cc2F)CC1", "Percent Effect": 19.57}, {"smiles": "Cc1cc(N2CCCC(c3nccnc3N(C)C)C2)ncn1", "note": "(configuration not stated)", "Percent Effect": 90.88}, {"smiles": "COCC1c2nnn(CC3CC3)c2CCN1C(=O)c1ccncn1", "note": "(configuration not stated)", "Percent Effect": -7.229}, {"smiles": "O=C(CN1CCNC1=O)NCc1ccc2sccc2c1", "Percent Effect": 117.7}, {"smiles": "NC(=O)c1ccc(-n2ccnc2-c2cccc(O)c2)cc1N1CCCC1", "Percent Effect": -15.85}, {"smiles": "O=C(COCC(F)(F)F)Nc1nncs1", "Percent Effect": 9.109}, {"smiles": "Cl.Cl.O=C(NCc1cncc2c1CCN(CC1CCOC1)C2)c1ccco1", "note": "(configuration not stated)", "Percent Effect": 105}, {"smiles": "COc1cc(OC)cc(C2CCN(CC(=O)NCC(F)(F)F)C2)c1", "note": "(configuration not stated)", "Percent Effect": -9.174}, {"smiles": "CCNc1ncc(C(=O)NCCc2csc(CSC)n2)cn1", "Percent Effect": -1.673}, {"smiles": "O=C(NCc1ccccc1)N1Cc2nc(COCC3CC3)oc2C1", "Percent Effect": 6.767}, {"smiles": "Cn1ccc2c(cnc3nc(-c4ccncc4)nn32)c1=O", "Percent Effect": 109.5}, {"smiles": "O=S1(=O)CCC(N(Cc2nc3ccccc3o2)Cc2cccs2)C1", "note": "(configuration not stated)", "Percent Effect": 98.01}, {"smiles": "CCc1ccccc1OCCN1CCC(NS(C)(=O)=O)CC1", "Percent Effect": 2.392}, {"smiles": "CCOc1ccc(CC(=O)N2CCN(c3nccn3C)CC2)cc1.Cl", "Percent Effect": -3.351}, {"smiles": "Cc1noc(C)c1CNCC1CCN(CC(O)c2ccccc2)CC1", "note": "(configuration not stated)", "Percent Effect": 0.6409}, {"smiles": "O=C(Cc1ccsc1)N1CCCC(c2n[nH]c3nccnc23)C1", "note": "(configuration not stated)", "Percent Effect": -11.37}, {"smiles": "CNc1cc(C)nc(N2CCN(Cc3ccccc3)CC(O)C2)n1", "note": "(configuration not stated)", "Percent Effect": 10.53}, {"smiles": "O=C(CCNc1ccc(Cl)cn1)NCc1ccncc1", "Percent Effect": -15.58}, {"smiles": "COCCOCC(=O)NCCCOC1CCCc2ccccc21", "note": "(configuration not stated)", "Percent Effect": -58.49}, {"smiles": "COC(C)(C)CNC(=O)N(C)Cc1nc(-c2ccccc2)c[nH]1", "Percent Effect": -6.978}, {"smiles": "CCN1CCCC1(C)c1nc(C)cc(N)n1", "note": "(configuration not stated)", "Percent Effect": 113.3}, {"smiles": "Cc1nc(C)c(C(=O)N2CCc3c(C)cccc32)o1", "Percent Effect": -0.835}, {"smiles": "CC(C)NC(=O)COc1nc(C(C)C)no1", "Percent Effect": -19.75}, {"smiles": "CC(C)(C)c1coc([C@@H]2COCCN2Cc2csnn2)n1", "Percent Effect": -9.121}, {"smiles": "O=C1N(Cc2ccccc2F)CCCC12CCN(C1CCSCC1)C2", "note": "(configuration not stated)", "Percent Effect": -13.98}, {"smiles": "OCCNC1CCc2cc3c(cc21)OCCO3", "note": "(configuration not stated)", "Percent Effect": -2.778}, {"smiles": "COc1ccncc1NC(=O)C1(c2ccccc2)CC1", "Percent Effect": -4.467}, {"smiles": "CCS(=O)(=O)NCCCNC(=O)N(C)C(C)c1ccccn1", "note": "(configuration not stated)", "Percent Effect": -6.07}, {"smiles": "O=C(C1CC1)N1CCC(Nc2nc(O)cc(-c3ccsc3)n2)CC1", "Percent Effect": 99.22}, {"smiles": "CN(C)c1ccc(NC(=O)N2CCCCCC2c2ccncc2)cn1", "note": "(configuration not stated)", "Percent Effect": 0.3778}, {"smiles": "COc1ccc(-c2nc(C(=O)NCC3CCOC3)cs2)cc1OC", "note": "(configuration not stated)", "Percent Effect": 119.6}, {"smiles": "CCNC(=O)c1nnc2ccc(N3CCOCC3)cc2n1", "Percent Effect": 17.66}, {"smiles": "N#Cc1cnc(NC2CCN(C(=O)C3CCCCC3)CC2)c(Cl)c1", "Percent Effect": 1.1}, {"smiles": "Cl.Cl.O[C@@H]1C[C@@](CNCc2cccc(Cl)c2)(COc2cccnc2)C[C@@H]1O", "Percent Effect": -8.733}, {"smiles": "CCc1ccc2nc(NCCOCCO)cc(C)c2c1", "Percent Effect": 107.5}, {"smiles": "Cn1ncc2c1NC(=O)CC2c1ccc(O)cc1", "note": "(configuration not stated)", "Percent Effect": 38.62}, {"smiles": "CCC(=O)N1CCC2(CC1)CC(N1CCOCC1)c1cc(C)ccc12.O=C(O)C(F)(F)F", "note": "(configuration not stated)", "Percent Effect": 0.6162}, {"smiles": "Cc1cc(C)c(CNC(=O)N(C)CC2CCCCO2)c(=O)[nH]1", "note": "(configuration not stated)", "Percent Effect": -5.607}, {"smiles": "Cn1cc(C(=O)Nc2ccc(CC(=O)NC3CC3)cc2)nn1", "Percent Effect": -0.7616}, {"smiles": "CCOc1cc(C(=O)N2CCCC(c3noc(CC)n3)C2)ccn1", "note": "(configuration not stated)", "Percent Effect": 112.4}, {"smiles": "O=S(=O)(C1CC1)N1CCc2ncc(Cn3cccn3)n2CC1", "Percent Effect": -13.53}, {"smiles": "O=C(O)[C@@H]1CN(Cc2cnc(C3CCCCC3)nc2)C[C@H]1C1CC1", "Percent Effect": 0.2506}, {"smiles": "CCC(CNC(=O)c1ccccn1)N1CCc2ccccc2C1", "note": "(configuration not stated)", "Percent Effect": 2.728}, {"smiles": "CNc1ncc(-c2ccnn2C2CCN(C(C)=O)CC2)cn1", "Percent Effect": 109.9}, {"smiles": "Cc1noc(C)c1CNC(=O)N1CCCC(C)CC1", "note": "(configuration not stated)", "Percent Effect": -2.86}, {"smiles": "CN(C)c1ncccc1CNC(=O)NCc1ccco1", "Percent Effect": -3.644}, {"smiles": "Cc1cc(Nc2ncccn2)nc(C2CCCN(CCO)C2)n1", "note": "(configuration not stated)", "Percent Effect": 168.6}, {"smiles": "CC(=O)NCC(=O)NCC1Cn2nnc(-c3cccc(F)c3)c2CO1", "note": "(configuration not stated)", "Percent Effect": -8.609}, {"smiles": "Cc1nc(NC(=O)CN2CCc3c(nc(C(C)C)n3C)C2)sc1C", "Percent Effect": -4.598}, {"smiles": "CC(C)c1nccn1C1CCCN(C(=O)c2ccsc2)C1", "note": "(configuration not stated)", "Percent Effect": -9.917}, {"smiles": "Cc1cc(CN2CCN(C(=O)NCc3nc(C)cs3)CC2)on1", "Percent Effect": -3.882}, {"smiles": "CCC1=NC2(CCC(C(=O)Nc3ccc(F)cc3)CC2)C(=O)N1C", "note": "(configuration not stated)", "Percent Effect": 104.8}, {"smiles": "NC(=O)C1(c2cnccn2)CCCN1Cc1ccccn1", "note": "(configuration not stated)", "Percent Effect": 123}, {"smiles": "COCc1nc(CNc2cccc(-c3csc(C)n3)c2)cs1", "Percent Effect": -8.53}, {"smiles": "CC(C)(C)OC(=O)N1CSC[C@@H]1C(=O)NCc1ccc(C#N)cc1", "Percent Effect": -6.965}, {"smiles": "O=C(OCCNc1ncccn1)c1ccc(Cl)s1", "Percent Effect": -0.7929}, {"smiles": "COc1ccc(Br)cc1CCC(=O)N1CCSCC1", "Percent Effect": -8.265}, {"smiles": "Cc1ccoc1C(=O)N1CC[C@H]2C[C@H](c3nnc(C4CC4)o3)O[C@@H]2C1", "Percent Effect": 102.2}, {"smiles": "Cc1cc(C)c(CN2CCCC23Cc2ccccc2CNC3=O)c(C)c1", "note": "(configuration not stated)", "Percent Effect": 111.5}, {"smiles": "Cc1nc(C)n(CC2CN(Cc3ccncc3)Cc3nccn3C2)n1.O=C(O)C(F)(F)F.O=C(O)C(F)(F)F", "note": "(configuration not stated)", "Percent Effect": -4.303}, {"smiles": "Cc1ncc2c(n1)CN(CCCc1nc3ccccc3o1)CC2", "Percent Effect": -1.914}, {"smiles": "CC(C)N1C[C@@H](CO)[C@H](c2ccccc2)S1(=O)=O", "Percent Effect": 103.9}, {"smiles": "Cc1ccc(CN2CC[C@@H]3[C@@H](CO[C@H]3CN3CCN(C)CC3)C2)s1.O=C(O)C(F)(F)F.O=C(O)C(F)(F)F.O=C(O)C(F)(F)F", "Percent Effect": 97.55}, {"smiles": "COc1cccc(CN(C)Cc2ccccc2C#N)c1OC", "Percent Effect": -9.098}, {"smiles": "Cn1nccc1C1CCN(CC(O)c2cccc(F)c2)CC1", "note": "(configuration not stated)", "Percent Effect": -0.7122}, {"smiles": "CCOCC1CN(CC2CCC2)Cc2nnn(CC3CC3)c21", "note": "(configuration not stated)", "Percent Effect": 111.4}, {"smiles": "COc1ccc(CN2CC(O)CN(C(=O)OCC(C)C)CC2=O)cc1", "note": "(configuration not stated)", "Percent Effect": 126.2}, {"smiles": "CCCn1cc(NC(=O)c2cccc(CN3CC[C@H](O)C3)c2)nn1", "Percent Effect": 12.98}, {"smiles": "O=C(NCC1(O)CCSCC1)c1ccoc1", "Percent Effect": -3.908}, {"smiles": "CC(C)Oc1ccc(C(=O)Nc2nncs2)cn1", "Percent Effect": -3.461}, {"smiles": "Cl.FC(F)Oc1ccc(CNCc2cc(Cl)c3c(c2)OCO3)cc1", "Percent Effect": -3.122}, {"smiles": "FC(F)(F)c1ccnc(N2CCCN(Cc3ccccn3)CC2)n1", "Percent Effect": 100.8}, {"smiles": "Cc1nn(C)c(C)c1NC(=O)CNC(c1ccc(F)cc1)C1CCC1", "note": "(configuration not stated)", "Percent Effect": 19.96}, {"smiles": "COCc1cc(CNC(=O)c2cccc3c2OCC3)n[nH]1", "Percent Effect": -6.489}, {"smiles": "NC(=O)Cn1ccnc1C1CCCN(Cc2cccc(Cl)c2F)C1", "note": "(configuration not stated)", "Percent Effect": -13.72}, {"smiles": "CCC[C@@H]1CN(C(=O)c2cc3ccccc3s2)C[C@H]1NS(C)(=O)=O", "Percent Effect": -8.95}, {"smiles": "C[C@@H]1CN(C2(C(=O)N3CCCCCC3)Cc3ccccc3C2)C[C@H](C)O1", "Percent Effect": 10.21}, {"smiles": "Cc1cc(C)n(CC2CN(CC(=O)NC3(C#N)CCCC3)CCO2)n1", "note": "(configuration not stated)", "Percent Effect": 97.92}, {"smiles": "O=C(O)C(F)(F)F.O=C(c1cnc2ccccc2c1)N1CCC2(CCN2c2ncccn2)C1", "note": "(configuration not stated)", "Percent Effect": 69.16}, {"smiles": "OC[C@@H](O)CN(CCC(F)(F)F)c1ncccn1", "Percent Effect": -5.207}, {"smiles": "c1ccc2c3c([nH]c2c1)C(c1nn[nH]n1)CCC3", "note": "(configuration not stated)", "Percent Effect": 118.9}, {"smiles": "CN1CCN(C)C2(CCN(C(=O)CC(F)(F)F)CC2)C1=O", "Percent Effect": 104}]}]}
